Out of some 260,000 compounds screened, about 1,500 (0.58%) were called active. About 5% were inconclusive and are not listed.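 How the source made its calls: active means inhibition above a set limit at one or more doses, reproduced on every date tested; inconclusive means results disagree between test dates, or hit never tested in dose response; inactive means the rest.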 Not all results are given here. Potency and affinity values are given separately.
Biological target: Virion infectivity factor (Human immunodeficiency virus type 1 group M subtype B (isolate BH10)) + Virion infectivity factor (Human immunodeficiency virus type 1 group M subtype B (isolate BRU/LAI)) + Virion infectivity factor (Human immunodeficiency virus type 1 group M subtype B (isolate PCV12)) + Virion infectivity factor (Human immunodeficiency virus type 1 group M subtype B (isolate HXB2)) + DNA dC->dU-editing enzyme APOBEC-3G (Homo sapiens) (UniProt P69720+P69721+P69722+P69723+Q9HC16)
Assay: inhibitors of Vif binding to APOBEC3G peptide, primary screen, biochemical, TR-FRET, GST-Vif 1-94, biotin-A3G peptide, dose response retest (AID 1117319);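 further: Vif residues 1-94 fused to GST binding biotinylated APOBEC3G peptide 110-148; 0% = full assay without inhibitor and 100% = GST in place of GST-Vif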
Conditions: active compounds read high

inhibition, inactive:
CC(NS(=O)(=O)c1ccccc1)C(=O)Nc1ccc2c(c1)OCCO2 (stereo not drawn) 0.08%, CC(=O)NCCn1c(SCc2ccccc2F)nc2ccccc2c1=O -4.55%, O=C(CSc1nc2sc3c(c2c(=O)[nH]1)CCC3)NCCO -6.15%, O=C(Cc1ccccc1)Nc1ccccc1C(=O)Nc1ccccc1 9.21%, O=C(CC12CC3CC(CC(C3)C1)C2)NCc1ccccc1 0.11%, FC(F)(F)c1ccc2c(c1)NCC1CCCN21 (stereo not drawn) 32.5%, O=C1Nc2ccccc2N2CCCC12 (stereo not drawn) -3.06%, COc1ccc(CNC(=O)C(C)N(C)Cc2cccc(F)c2)cc1 (stereo not drawn) -5.46%, CCNc1ccc(C(=O)NN=C2CCCC2)cc1[N+](=O)[O-] 4.6%, Cc1ccc(C)c(NC(=O)CSc2nc3[nH]ncc3c(=O)[nH]2)c1 8.18%, COc1cc(OC)c(-c2noc(C(=O)OC(C)(C)C)c2C(=O)OC(C)(C)C)c(OC)c1 -1.31%, O=C(/C=C/c1ccc([N+](=O)[O-])s1)N1CCN(c2ccccc2)CC1 2.14%, COc1cccc(/C=C2/C(=O)NN(c3ccccc3)C2=O)c1 0.84%, COc1cccc(N2C(=O)/C(=C\c3cccs3)NC2=S)c1 7.97%, Cc1ccc(N2NC(=O)/C(=C\c3cc4c(cc3[N+](=O)[O-])OCO4)C2=O)cc1C 27.7%, COc1ccccc1N1C(=O)S/C(=C\c2ccc(C)s2)C1=O -7.12%, COc1ccccc1NC(=O)C(=O)N/N=C/c1ccc([N+](=O)[O-])s1 -6.16%, O=C1N/C(=C/c2ccc(Br)s2)C(=O)N1c1ccccc1 -0.93%, O=C1NC(=S)N/C1=C/c1cc2c(cc1[N+](=O)[O-])OCO2 -9.06%, CCOC(=O)C1=C(CC)Nc2ccccc2N=C1NC(=O)c1ccc(S(=O)(=O)N2CCOCC2)cc1 -4.07%, O=c1nc2n(c3ccc([N+](=O)[O-])cc13)CCCCC2 -7.12%, CCOC(=O)N1CCC(NC(=O)c2cc(S(=O)(=O)N3CCc4ccccc43)cn2C)CC1 -4.57%, CCOC(=O)C1=C(C)N(C[C@@H]2CC[C@@H](Cc3ccc(-c4ccccc4)cc3)O2)C(=O)NC1c1ccc(SCc2ccco2)c([N+](=O)[O-])c1 (stereo partly drawn) 30.7%, Cc1nc2c(s1)sc1ccccc12 -4.72%, C=CC(=O)NC(C)(C)CCN1CCOCC1 0.07%, CCc1cccc(C)c1NC(=O)CO/N=C(\N)CC(=O)NC1CCCCC1 -0.04%, O=C1C=CC(=Nc2ccc3c(c2)C(=O)c2ccccc2-3)O1 -2.81%, O=[N+]([O-])c1ccccc1C=NNc1ccccc1 -8.57%, COc1ccc(CC(NC(C)=O)C(=O)NC2CCN(S(=O)(=O)c3ccccc3)CC2)c(OC)c1 (stereo not drawn) 3.28%, O=C(COC(=O)C12CC3CC(CC(Br)(C3)C1)C2)N1CCOCC1 4.7%, Cc1cc(=O)oc2cc(OCC(=O)N3CCCc4ccccc43)ccc12 -3.74%, COCCCNc1nc2nonc2nc1N1CCC(C(C)N2CCOCC2)CC1 (stereo not drawn) -10.9%, O=C(c1ccco1)N1CCN(c2ncccn2)CC1 5.99%, O=C(c1cccc(C(=O)N2CCN(c3ncccn3)CC2)c1)N1CCN(c2ncccn2)CC1 17.4%, CN1CCN(C(=O)c2ccc3nc(-c4ccccc4)c(-c4ccccc4)nc3c2)CC1 5.63%, CCN1CCN(C(=O)c2ccc3nc(-c4ccccc4)c(-c4ccccc4)nc3c2)CC1 -0.29%, O=C(COc1ccccc1)NC(Cc1c[nH]c2ccccc12)C(=O)O (stereo not drawn) 7.79%, c1ccc(-c2noc(CCC3CCCC3)n2)cc1 -1.6%, Cc1c(C(=O)N2CCCCCC2)oc2ccccc12 30.7%, Cc1cc(C)nc(NN=CC2=C(N3CCOCC3)/C(=C/c3ccc(Cl)cc3)CC2)n1 17.2%, Cc1cc(C)nc(N/N=C/c2ccc(Cl)cc2)n1 -3.39%, COC(CNC(=O)c1ccc(CS(=O)(=O)c2c(Cl)cccc2Cl)o1)OC -0.54%, CN(C)CCNC(=O)c1ccc(CS(=O)(=O)c2c(Cl)cccc2Cl)o1 3.4%, CC(=O)c1cccc(NC(=O)N2CCCC2C(=O)NC2CCCCC2)c1 (stereo not drawn) -4.16%, CCOc1ccc2nc(NC(=O)CSc3nc4c(c(=O)n(C)c(=O)n4C)n3C(C)C)sc2c1 18.8%, CCC(=O)c1ccc(N2CCN(C(=O)c3cccc(F)c3)CC2)c(F)c1 -9.86%, O=C(c1cccc(C(=O)N2CCN(c3ccccc3F)CC2)c1)N1CCN(c2ccccc2F)CC1 -8.59%, CCOC(=O)C1CCN(CC(O)COCc2ccc(Cl)cc2)CC1 (stereo not drawn) 8.82%, O=S(=O)(/C=C/c1ccccc1)N1CCN(c2cccc(Cl)c2)CC1 -3.95%, CS(=O)(=O)c1ccc2nc(NC(=O)c3ccco3)sc2c1 8.25%, Cc1ccc(C(=O)Nc2nc(-c3ccco3)c(-c3ccco3)s2)o1 23.7%, O=C(NC(=S)Nc1nc2ccc(F)cc2s1)c1ccco1 9.98%, COc1ccc(C(=O)Nc2nnc(-c3ccco3)s2)cc1 -3.84%, O=C(Nc1nnc(-c2ccco2)s1)C1CCCCC1 22.7%, O=C(Nc1nnc(-c2ccco2)s1)C1CC1 12.1%, O=C(Nc1nc(-c2cccs2)c(-c2ccccc2)s1)c1ccco1 2.82%, O=C(Nc1ccc(F)cc1F)c1cc(-c2ccco2)on1 5.56%, COc1ccc(CNC(=O)N[C@@H](CC(C)C)C(=O)O)cc1OC -2.37%, CCCc1cc(=O)[nH]c(SCC(=O)NCC2COc3ccccc3O2)n1 (stereo not drawn) -7.96%, COc1cnc(-c2ccccn2)[nH]c1=O 2.61%, O=C(Cn1nnc(-c2ccccc2F)n1)NCc1ccco1 10.4%, COc1ccc(CCNS(=O)(=O)c2ccc(OC)cc2)cc1 -5.66%, Cc1[nH]c2ccc(Br)cc2c(=O)c1CN1CCCCCC1 -12.9%, CC1CCCN(S(=O)(=O)Cc2ccc(Cl)cc2)C1 (stereo not drawn) 4.49%, COc1ccc(COc2ccsc2C(=O)Nc2ccc(Cl)cc2)cc1 -8.53%, [O-][n+]1cccc2cccc(O)c21 -10.3%, Cc1ccc2cccc(O)c2[n+]1[O-] 18.8%, C/C(=N\NC=O)c1ccncc1 -3.47%, COc1ccc(CC(=O)N(C)C2CCCCC2)cc1S(=O)(=O)N1CCOCC1 1.22%, COc1ccc2c(OC)cc(=O)n(C)c2c1 6.19%, Cc1cc(=O)n(C)c2ccccc12 -5.08%, COc1ccc2[nH]c3ccccc3c2c1 1.16%, Cc1ccc2c(c1)c1c(n2C)C(=O)CCC1 -2%, COc1ccc2c(c1)c1ccccc1n2C 1.57%, Cc1ccc2c(C)c(C)c(=O)n(C)c2c1 -6.81%, COc1ccc2[nH]c(C)cc(=O)c2c1 -0.89%, Cc1ccc(C)c2c1c1ccccc1n2C -3.59%, Cc1c(NC(=O)c2cc(-c3ccccc3)nc3ccccc23)c(=O)n(-c2ccccc2)n1C -2.43%, CC1=C(C(=O)OCc2ccccc2)C(c2ccccc2Br)NC(=O)N1 (stereo not drawn) -2.14%, COc1ccccc1C(O)(c1ccccc1)C(CN1CCOCC1)c1ccccc1 (stereo not drawn) 3.77%, COc1ccc(NC(=O)c2cc(-c3ccccc3)nc3c2c(C)nn3-c2ccccc2)c(OC)c1 1.03%, COC(=O)Cc1[nH]nc2c1C(C1C=CCCC1)C(C#N)=C(N)O2 (stereo not drawn) 7.26%, COc1ccc(C2/C=C\CN(C(=O)C3CC3)[C@H](Cc3ccccc3)C(=O)N2Cc2ccc(F)cc2)cc1 (stereo partly drawn) 7.45%, CC1CCN(C(=O)CSc2nnc(-c3ccncc3)n2C)CC1 8.77%, COc1cc(OC)cc(C(=O)NC2CCN(CCCOc3ccccc3)CC2)c1 -2.34%, CCN(CC(=O)Nc1ccc(NC(C)=O)cc1)C(=O)c1ccc2ccccc2c1 8.12%, Nc1c(C(=O)CSc2nnc(-c3ccccc3F)o2)c(=O)[nH]c(=O)n1C1CC1 -9.99%, Cn1c2ccccc2c2c(=O)oc3ccccc3c21 -5.39%, CC(=O)n1c2ccccc2c2c1c1ccccc1n2C -6.7%, CCOc1ccccc1NC(=O)Nc1cccc(S(N)(=O)=O)c1 1.28%, O=C(/C=C/c1ccccc1)c1ccc2c(c1)OCO2 -5.81%, CCOc1ccc(-n2c(=O)c3c4c(sc3n(CC(=O)NCc3ccco3)c2=O)CCC4)cc1 -4.88%, Cc1sc2c(c1C)c(=O)n(-c1ccc(F)cc1)c(=O)n2CC(=O)NCc1ccco1 -4.06%, C=CC(=O)N1C/C(=C/c2ccccc2)C(=O)/C(=C\c2ccccc2)C1 6.41%, CCOC(=O)N1C/C(=C\c2ccccc2)C(=O)/C(=C/c2ccccc2)C1 1.34%, CC(C)CCNC(=O)C(=O)NCc1ccccc1 21.7%, COc1ccc(NC(=O)CCSc2ccc(F)cc2)cc1 29.9%, COc1ccc(NC(=O)COC(=O)CCSc2ccccc2)cc1 -0.53%

— PubChem BioAssay AID1117319 (Southern Research Institute, 2015)
